Assay results taken from the supplement of paper PMC8728848.
About 410 targets per protein were measured; listed, in parts, are those with the strongest signals and a random draw of the rest.

The substances below were run on Gal(b1-2)Gal (assay: glycan array binding signal (z-score within array); higher = stronger binding). Details: glycan notation: IUPAC condensed, linker removed.
Procedure, shortened: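 Glycan array data were curated from 3228 arrays in the Consortium for Functional Glycomics database and kept only where the protein sequence was available. Glycan names were converted to IUPAC-condensed notation, and columns mapping to the same glycan were averaged. The binding signal is a within-array Z-score, averaged across arrays of the same protein sequence at different concentrations or buffers and across linkers. Negative Z-scores can be read as non-binding.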

PILRb (Mus musculus), Q2YSF2, sequence (Q2YSF2 entry or part of it): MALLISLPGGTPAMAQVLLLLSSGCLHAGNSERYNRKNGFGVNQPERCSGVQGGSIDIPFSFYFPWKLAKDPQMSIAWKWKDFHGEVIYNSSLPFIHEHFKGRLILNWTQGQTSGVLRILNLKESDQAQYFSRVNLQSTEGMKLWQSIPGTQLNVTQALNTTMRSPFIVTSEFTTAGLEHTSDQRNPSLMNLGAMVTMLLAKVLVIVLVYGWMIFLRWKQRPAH
CHI3L1 (Homo sapiens), P36222, sequence (P36222 whole entry): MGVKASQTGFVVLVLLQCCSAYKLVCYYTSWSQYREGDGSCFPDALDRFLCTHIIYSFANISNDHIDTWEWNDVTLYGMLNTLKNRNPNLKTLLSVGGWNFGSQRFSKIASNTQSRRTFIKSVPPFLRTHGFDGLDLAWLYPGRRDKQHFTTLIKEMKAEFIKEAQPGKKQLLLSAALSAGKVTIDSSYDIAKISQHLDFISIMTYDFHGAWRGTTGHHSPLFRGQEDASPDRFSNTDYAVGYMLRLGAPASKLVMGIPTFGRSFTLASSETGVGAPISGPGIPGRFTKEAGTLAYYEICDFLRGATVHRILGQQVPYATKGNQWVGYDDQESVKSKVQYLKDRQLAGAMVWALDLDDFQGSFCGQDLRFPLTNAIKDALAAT

Substance | glycan array binding signal (z-score)
PILRb (Mus musculus), Q2YSF2 | -0.075
CHI3L1 (Homo sapiens), P36222 | -0.006
HARE (Homo sapiens), Q8WWQ8 | -0.074
